Data on 17 molecules can be found in PubChem BioAssay (NCATS).

Structures are written as SMILES. “And” between values parts separate entries of the source, which are not always exact repeats. Equal values may be shown once. Results filed as inconclusive are left out. The source made the active and inactive calls. The call rests on the fitted dose curve; in most records, active means well fitted curve in the direction sought with a large enough effect; inconclusive means small, poorly fitted or top-dose-only effect, or another doubt; inactive means no such curve, though single readings can be large; an effect the other way counts as inactive or inconclusive.

The target of experiment [1] is Beta-2 adrenergic receptor (Homo sapiens) (UniProt P07550). As to the kind of experiment: qHTS validation assay of beta-arrestin-biased ligands of beta2-adrenergic receptor (AID 485366). An outline of the steps: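 Tango cells (recombinant beta2-AR with recombinant beta-arrestin; recruitment releases tTA driving luciferase) were treated with compounds titrated up to 46 microM for 18 hr at 37 degrees C. Luminescence gave %Activity, and concentration-response curves were curve-classified.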
(qHTS replaces the single test concentration by a dilution series.)

Experiment [2] addresses ATP-dependent 6-phosphofructokinase (Trypanosoma brucei brucei) (UniProt O15648). As to the kind of experiment: qHTS Validation Assay to Find Inhibitors of T. brucei phosphofructokinase (AID 485368). Further: potency means the concentration at half of the fitted maximal effect. An outline of the steps: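 Compounds (up to 57 uM, titration series) were pinned into substrate buffer, then 1.25 nM PFK added; after 45 min at room temperature, ADP product was quantified by ADP-Glo luminescence and concentration-response curves fitted.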

Experiment [3] is described as follows: Quantitative high throughput screen for delayed death inhibitors of the malarial parasite plastid, 48 hour incubation (AID 488752). Further: nearly all actives have a fitted effect of over 65% in size. An outline of the steps: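 Readout is firefly luciferase luminescence from a reporter integrated into the parasite genome, with lower signal taken as inhibited growth. Infected red cells (0.1% parasitemia, 2% hematocrit final) are cultured with compound for one 48 h cycle at 37 C.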

Experiment [4] concerns the target Thioredoxin reductase 1, cytoplasmic (Rattus norvegicus) (UniProt O89049). Nature of the experiment: qHTS Assay for Substrates of Mammalian Selenoprotein Thioredoxin Reductase 1 (TrxR1) (AID 488772).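 Further: NADPH fluorescence in the first read after selenite addition and not the 8 min delta; series mostly up to about 57 µM; a drop in NADPH fluorescence below the no-compound background marks a TrxR1 substrate.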 An outline of the steps:
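Quantitative HTS in Tris-HCl buffer at pH 7.5 with EDTA and Tween-20, using rat TrxR1, 400 uM NADPH and 400 uM selenite (final). A fall in initial NADPH fluorescence relative to background marked substrate behaviour.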

Experiment [5] has the same target. Nature of the experiment: qHTS Assay for Inhibitors of Mammalian Selenoprotein Thioredoxin Reductase 1 (TrxR1) (AID 488773).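 Further: drop in NADPH fluorescence over an 8 min run after selenite addition; series mostly up to about 57 µM; nearly all actives have a fitted effect of over 40% in size.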 The conditions noted are these: Potency: inhibition. Put shortly:
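Steps: enzyme (90 nM) plus NADPH (400 uM final), 5 min at ~22 deg C; compound added, 15 min; selenite (400 uM final) added; fluorescence followed for 8 min. Concentration-response curves derived from the normalized delta values.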

The target in experiment [6] is Flap endonuclease 1 (Homo sapiens) (UniProt P39748). Nature of the experiment: qHTS Validation Assay for the Inhibitors of Human Flap endonuclease 1 (FEN1) (AID 488816). Put shortly:
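FEN1, dispensed as a 10 nM reagent, was preincubated with pin-transferred compounds for 15 min at room temperature before substrate was added (50 nM final). Plates were read at 0 and 15 min, and a four-parameter Hill equation was fitted to the concentration-response data.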

For experiment [7], the target named is M-phase phosphoprotein 8 (Homo sapiens) (UniProt Q99549). Nature of the experiment: qHTS Validation Assay for Inhibitors for MPP8 Chromodomain Interactions with Methylated Histone Tails (AID 488949). Further: nearly all actives have a fitted effect of over 55% in size. Further: potency means the concentration at half of the fitted maximal effect. An outline of the steps:
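MPP8 (50 nM) was pre-bound to 50 nM biotinylated H3(1-18)K9me3 peptide in PBS pH 7.4 with 0.01% Tween-20. Compounds were then added for 30 min at room temperature, and complex disruption was read by AlphaScreen with streptavidin donor and nickel-chelate acceptor beads.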

Experiment [8] addresses Methanococcus maripaludis chaperonin (MmCpn) (UniProt Q6LX38). As to the kind of experiment: High-Throughput Screening for Modulators of Cytosolic Chaperonin Activity: MmCpn Primary Screen (AID 488978).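 Further: 50 nM MmCpn enzyme hydrolysing 30 µM ATP at 37 °C.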 An outline of the steps: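 MmCpn at 50 nM final was preincubated 5 min at RT with compound. ATP was then added at 30 uM final for 10 min at 37 C. ADP formed was detected by Transcreener HTRF (665/590 nm).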

Experiment [9] has as its target Chromobox protein homolog 1 (Homo sapiens) (UniProt P83916). As to the kind of experiment: qHTS Validation Assay for Inhibitors of HP1-beta Chromodomain Interactions with Methylated Histone Tails (AID 488953). Further: nearly all actives have a fitted effect of over 50% in size. Further: potency means the concentration at half of the fitted maximal effect. An outline of the steps: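 50 nM HP1-beta + 50 nM biotin-H3(1-18)K9me3, PBS pH 7.4, 0.01% Tween-20, 30 min RT; compound added, 30 min RT; AlphaScreen beads 10 ug/mL final, 30 min dark; luminescence read.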

The nature of experiment [10]: Quantitative high throughput screen for delayed death inhibitors of the malarial parasite plastid, 96 hour incubation (AID 488745).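 Further: luciferase-expressing P. falciparum in erythrocytes at 2% hematocrit and 0.1% parasitemia; series mostly up to about 29 µM; nearly all actives have a fitted effect of over 70% in size.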 An outline of the steps:
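Infected erythrocytes were added to compound in Albumax-supplemented RPMI 1640 at 0.1% parasitemia and 2% hematocrit (final), incubated 96 h at 37 C under 5% CO2, then luciferase reagent was added and luminescence measured.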

Sequence of Methanococcus maripaludis chaperonin (MmCpn) (Q6LX38 1-543): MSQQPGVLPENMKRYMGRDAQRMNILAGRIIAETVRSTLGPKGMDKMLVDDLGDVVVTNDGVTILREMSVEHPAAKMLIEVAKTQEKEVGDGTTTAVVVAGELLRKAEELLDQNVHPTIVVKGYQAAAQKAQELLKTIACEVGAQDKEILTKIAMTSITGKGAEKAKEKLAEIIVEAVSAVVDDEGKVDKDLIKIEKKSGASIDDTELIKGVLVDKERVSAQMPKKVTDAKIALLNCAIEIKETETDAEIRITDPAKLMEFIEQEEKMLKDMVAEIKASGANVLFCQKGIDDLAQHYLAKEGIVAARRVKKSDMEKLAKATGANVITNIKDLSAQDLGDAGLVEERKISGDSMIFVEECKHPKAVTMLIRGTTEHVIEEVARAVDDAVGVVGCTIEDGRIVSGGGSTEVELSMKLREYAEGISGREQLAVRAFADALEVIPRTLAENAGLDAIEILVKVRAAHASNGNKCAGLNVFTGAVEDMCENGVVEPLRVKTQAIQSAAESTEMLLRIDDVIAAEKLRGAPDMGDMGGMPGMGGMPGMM
Sequence of Beta-2 adrenergic receptor (Homo sapiens) (P07550 whole entry, looked up): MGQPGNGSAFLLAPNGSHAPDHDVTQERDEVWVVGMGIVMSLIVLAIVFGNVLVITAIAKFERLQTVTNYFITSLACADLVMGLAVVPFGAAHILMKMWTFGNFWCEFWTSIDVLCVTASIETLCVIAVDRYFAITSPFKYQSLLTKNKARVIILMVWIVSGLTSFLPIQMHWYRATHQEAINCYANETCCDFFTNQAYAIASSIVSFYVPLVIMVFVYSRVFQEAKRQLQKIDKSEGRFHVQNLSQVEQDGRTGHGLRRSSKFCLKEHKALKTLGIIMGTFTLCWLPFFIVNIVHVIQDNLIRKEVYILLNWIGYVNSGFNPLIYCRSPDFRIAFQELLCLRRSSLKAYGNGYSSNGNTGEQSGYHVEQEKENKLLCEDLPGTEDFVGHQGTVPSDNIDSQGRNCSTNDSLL
Sequence of Flap endonuclease 1 (Homo sapiens) (P39748 whole entry, looked up): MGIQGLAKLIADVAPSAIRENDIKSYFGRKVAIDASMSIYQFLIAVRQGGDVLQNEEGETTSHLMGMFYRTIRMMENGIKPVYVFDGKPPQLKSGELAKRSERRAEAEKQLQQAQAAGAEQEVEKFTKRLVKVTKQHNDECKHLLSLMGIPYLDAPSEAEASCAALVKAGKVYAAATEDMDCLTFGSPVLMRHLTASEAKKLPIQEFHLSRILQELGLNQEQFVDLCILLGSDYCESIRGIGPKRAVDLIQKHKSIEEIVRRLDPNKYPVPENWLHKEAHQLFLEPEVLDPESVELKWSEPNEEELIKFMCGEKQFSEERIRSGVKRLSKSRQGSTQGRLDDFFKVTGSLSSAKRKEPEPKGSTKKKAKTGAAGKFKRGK
Sequence of ATP-dependent 6-phosphofructokinase (Trypanosoma brucei brucei) (O15648 whole entry, looked up): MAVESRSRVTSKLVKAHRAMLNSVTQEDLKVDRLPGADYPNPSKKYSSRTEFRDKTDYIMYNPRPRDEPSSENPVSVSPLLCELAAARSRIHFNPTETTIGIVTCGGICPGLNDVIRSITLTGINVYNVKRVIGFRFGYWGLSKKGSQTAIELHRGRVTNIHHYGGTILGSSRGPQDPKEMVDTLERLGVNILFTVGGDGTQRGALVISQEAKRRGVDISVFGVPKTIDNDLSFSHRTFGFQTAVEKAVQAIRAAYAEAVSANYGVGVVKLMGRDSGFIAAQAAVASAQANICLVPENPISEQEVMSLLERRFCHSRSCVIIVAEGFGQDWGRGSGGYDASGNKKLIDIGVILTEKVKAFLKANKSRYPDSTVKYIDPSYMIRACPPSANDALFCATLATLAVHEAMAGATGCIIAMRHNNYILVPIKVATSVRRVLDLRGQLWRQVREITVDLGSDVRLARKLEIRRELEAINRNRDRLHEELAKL
Sequence of M-phase phosphoprotein 8 (Homo sapiens) (Q99549 whole entry, looked up): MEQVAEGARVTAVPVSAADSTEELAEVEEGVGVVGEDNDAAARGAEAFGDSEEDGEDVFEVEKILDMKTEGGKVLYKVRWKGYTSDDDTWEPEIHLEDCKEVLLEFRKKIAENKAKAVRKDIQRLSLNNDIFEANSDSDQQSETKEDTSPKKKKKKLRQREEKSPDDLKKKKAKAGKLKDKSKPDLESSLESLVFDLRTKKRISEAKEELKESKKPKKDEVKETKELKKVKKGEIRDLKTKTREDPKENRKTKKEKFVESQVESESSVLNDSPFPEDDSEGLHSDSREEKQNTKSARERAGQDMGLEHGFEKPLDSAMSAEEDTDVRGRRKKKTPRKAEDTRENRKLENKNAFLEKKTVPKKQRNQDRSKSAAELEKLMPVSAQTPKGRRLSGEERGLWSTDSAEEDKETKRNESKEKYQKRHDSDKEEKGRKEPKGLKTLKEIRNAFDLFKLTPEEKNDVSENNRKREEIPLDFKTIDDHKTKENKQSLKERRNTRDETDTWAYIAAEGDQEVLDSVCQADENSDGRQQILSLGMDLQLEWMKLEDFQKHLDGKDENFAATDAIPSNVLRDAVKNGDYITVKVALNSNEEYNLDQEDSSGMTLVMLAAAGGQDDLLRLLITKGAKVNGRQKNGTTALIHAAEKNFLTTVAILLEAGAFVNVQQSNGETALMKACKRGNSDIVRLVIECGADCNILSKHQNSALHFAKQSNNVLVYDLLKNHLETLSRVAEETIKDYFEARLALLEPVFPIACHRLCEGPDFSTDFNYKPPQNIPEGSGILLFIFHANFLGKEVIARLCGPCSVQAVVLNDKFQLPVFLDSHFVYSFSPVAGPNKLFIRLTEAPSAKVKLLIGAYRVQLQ
Sequence of Thioredoxin reductase 1, cytoplasmic (Rattus norvegicus) (O89049 whole entry, looked up): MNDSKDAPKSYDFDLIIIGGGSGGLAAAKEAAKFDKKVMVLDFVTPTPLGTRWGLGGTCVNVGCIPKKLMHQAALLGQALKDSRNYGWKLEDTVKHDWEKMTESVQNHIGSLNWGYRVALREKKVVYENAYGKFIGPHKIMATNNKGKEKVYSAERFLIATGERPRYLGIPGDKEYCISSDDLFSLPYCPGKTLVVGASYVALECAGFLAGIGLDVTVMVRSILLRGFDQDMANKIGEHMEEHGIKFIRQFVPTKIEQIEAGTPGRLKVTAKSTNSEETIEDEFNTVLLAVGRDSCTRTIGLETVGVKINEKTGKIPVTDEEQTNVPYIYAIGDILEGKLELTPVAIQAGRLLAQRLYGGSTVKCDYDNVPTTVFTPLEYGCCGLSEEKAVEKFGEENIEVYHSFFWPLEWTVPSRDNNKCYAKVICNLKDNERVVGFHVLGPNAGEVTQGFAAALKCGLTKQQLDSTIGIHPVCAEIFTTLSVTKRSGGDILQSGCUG
Sequence of Chromobox protein homolog 1 (Homo sapiens) (P83916 whole entry, looked up): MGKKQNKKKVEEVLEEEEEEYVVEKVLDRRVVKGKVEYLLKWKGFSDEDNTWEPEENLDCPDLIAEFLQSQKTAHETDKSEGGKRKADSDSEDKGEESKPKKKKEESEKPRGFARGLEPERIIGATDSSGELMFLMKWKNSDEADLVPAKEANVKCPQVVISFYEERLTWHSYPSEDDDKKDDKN

Consider `COC(=O)C(C)(N)Cc1ccc(O)cc1` (configuration not stated), for which the molecule was called inactive in experiment [1], in experiment [4] and in experiment [8]. For the same molecule, the Potency entry in [2], in [3], in [5], in experiment [6] and in [7] was “inactive” in each case.
Turning to `COc1ccccc1N1CCN(CCN(C(=O)c2ccc(F)cc2)c2ccccn2)CC1`, the molecule was called inactive in [1], in experiment [4] and in experiment [8]. In addition, the Potency result in [2], in experiment [5], in experiment [6] and in experiment [7] was “inactive” throughout.
With `COc1ccc(C(=O)NCc2cccnc2)cc1C(=O)NCc1cccnc1`, the call in experiment [1], in experiment [4] and in experiment [8] was inactive. For the same molecule, the Potency entry in experiment [2], in experiment [5], in experiment [6], in experiment [7] and in experiment [9] was “inactive” throughout.
With `CC(C)(C)c1ccc(/C=C/C(=O)Nc2ccc3c(c2)OCCO3)cc1`, the molecule was called inactive in experiment [1], in [4] and in experiment [8]. Also, the Potency result in experiment [2], in experiment [5], in [6] and in [7] was “inactive” throughout.
As to `O=C(O)/C=C/c1cnc[nH]1`, the call in [1], in experiment [4] and in experiment [8] was inactive. In addition, the Potency result in experiment [2], in experiment [3], in [5], in experiment [6] and in experiment [7] was “inactive” throughout.
In the case of `C=C1C[C@@]23CC[C@H]4[C@@](C)(CCC[C@@]4(C)C(=O)O)[C@@H]2CC[C@]1(O)C3`, the molecule was classed as inactive in [1], in experiment [4] and in experiment [8]. The Potency entry in [2], in experiment [5], in experiment [6], in [7] and in experiment [9] was “inactive” throughout.
Turning to `COc1ccc2c(c1)c(CC(=O)O)c(C)n2Cc1ccc(Cl)cc1`, the molecule was classed as inactive in [1], in [4] and in [8]. In addition, the Potency entry in experiment [2], in experiment [5], in [6] and in [7] was “inactive” in each case. The Potency in experiment [9] was 0.0067 µM (active).
For the molecule `Cc1nc2n(c(=O)c1CCN1CCC(c3noc4cc(F)ccc34)CC1)CCCC2O` (configuration not stated), the call in [1] and in experiment [4] was inactive. The Potency result in experiment [2], in [5], in experiment [7] and in experiment [9] was “inactive” throughout.
For `CNC(=O)c1cc2c(cn1)[nH]c1ccccc12`, the call in experiment [1], in experiment [4] and in experiment [8] was inactive. Also, the Potency result in [2], in experiment [5], in [6] and in [7] was “inactive” in each case.
As for `CN1CC(O)C(O)C(O)C1CO` (configuration not stated), the result in experiment [1], in experiment [4] and in experiment [8] was inactive. Further, the Potency result in experiment [2], in experiment [5], in [6], in experiment [7] and in [9] was “inactive” in each case.
Consider `Cc1cc(Cn2cnc3c2C[C@@H](C(=O)O)N(C(=O)C(c2ccccc2)c2ccccc2)C3)ccc1N`, for which the result in experiment [1], in experiment [4] and in experiment [8] was inactive. The Potency result in [2], in experiment [5], in experiment [6] and in experiment [7] was “inactive” throughout.
Take `N#C/C(=C\c1ccc(O)c(O)c1)C(=O)NCCc1ccccc1`: the molecule was called inactive in [1] and in experiment [4]. In addition, the Potency was 15.1 µM (active) in [2]; 11.2 µM (active) and 18.9 µM (active) in experiment [7]; 10 µM (active) in experiment [9]. In addition, in [6], the Potency entry is “inactive”.
Take `NC[C@@H]1O[C@H](c2ccccc2)Cc2c1ccc(O)c2O`: the outcome in [1], in experiment [4] and in experiment [8] was inactive. The Potency entry in experiment [2], in experiment [5], in experiment [7] and in [9] was “inactive” in each case.
With `CCC(=O)N1CCN(C(=O)c2ccccc2)CC1`, the molecule was classed as inactive in experiment [1], in experiment [4] and in experiment [8]. Further, the Potency entry in [10], in [3], in [5], in [6], in experiment [7] and in experiment [9] was “inactive” throughout.
In the case of `O=C(O)Cc1c[nH]c2ccc(O)cc12`, the outcome in [1], in [4] and in experiment [8] was inactive. Besides, the Potency result in experiment [2], in experiment [7] and in experiment [9] was “inactive” throughout.
For `CC1=C(/C=C/C(C)=C/C=C/C(C)=C\C(=O)O)C(C)(C)CCC1`, the result in experiment [1], in experiment [4] and in experiment [8] was inactive. The Potency entry in experiment [2], in [6], in experiment [7] and in experiment [9] was “inactive” in each case.
For `CCCCCC[C@@H]([C@@H](C)O)n1cnc2c(N)ncnc21`, the outcome in experiment [1], in experiment [4] and in [8] was inactive. In addition, the Potency entry in experiment [2] and in experiment [7] was “inactive” in each case.
